From the supplement of paper PMC12282887
± gives the standard deviation of the averaged measurements.

Key:
Assay in all cases: promoter activity interaction Z-score (Lux/OD deviation from empty-vector control); higher = stronger promoter induction by the compound
[1] = system: E. coli BW25113 acrABp lux reporter
Method in brief: (§1)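 E. coli BW25113 (wild type or marA, soxS or rob deletion) carrying low-copy luxCDABE promoter reporters grew in 40 µl LB Lennox in 384-well plates at 37°C. Each compound was tested at four 1:2 dilutions in biological duplicates. OD600 and luminescence were read every 30 min for 12 h. Areas were taken over 0–8 h (wild type) or 1–9 h (mutants), and wells below 10% of median growth area were removed. The score is the Z-transformed residual of growth-normalised luminescence fitted against the empty-vector control.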

[2] = system: E. coli BW25113 marRABp lux reporter
Method in brief: as §1

[3] = system: E. coli BW25113 micFp lux reporter
Method in brief: as §1

[4] = system: E. coli BW25113 ompFp lux reporter
Method in brief: as §1

[5] = system: E. coli BW25113 robp lux reporter
Method in brief: as §1

[6] = system: E. coli BW25113 soxSp lux reporter
Method in brief: as §1

[7] = system: E. coli BW25113 tolCp lux reporter
Method in brief: as §1

[8] = 1 µg/ml, genetic background: wild type
[9] = 1 µg/ml, genetic background: ΔmarA
[10] = 1 µg/ml, genetic background: Δrob
[11] = 1 µg/ml, genetic background: ΔsoxS
[12] = 2.1 µg/ml, genetic background: wild type
[13] = 2.1 µg/ml, genetic background: ΔmarA
[14] = 2.1 µg/ml, genetic background: Δrob
[15] = 2.1 µg/ml, genetic background: ΔsoxS
[16] = 4.1 µg/ml, genetic background: wild type
[17] = 4.1 µg/ml, genetic background: ΔmarA
[18] = 4.1 µg/ml, genetic background: Δrob
[19] = 4.1 µg/ml, genetic background: ΔsoxS
[20] = 8.2 µg/ml, genetic background: wild type
[21] = 0.13 µg/ml, genetic background: wild type
[22] = 0.13 µg/ml, genetic background: ΔmarA
[23] = 0.13 µg/ml, genetic background: Δrob
[24] = 0.13 µg/ml, genetic background: ΔsoxS
[25] = 0.26 µg/ml, genetic background: wild type
[26] = 0.26 µg/ml, genetic background: ΔmarA
[27] = 0.26 µg/ml, genetic background: Δrob
[28] = 0.26 µg/ml, genetic background: ΔsoxS
[29] = 0.52 µg/ml, genetic background: wild type
[30] = 0.52 µg/ml, genetic background: ΔmarA
[31] = 0.52 µg/ml, genetic background: Δrob
[32] = 0.52 µg/ml, genetic background: ΔsoxS

CO[C@H]1/C=C/O[C@@]2(C)Oc3c(C)c(O)c4c(O)c(c(/C=N/N5CCN(C)CC5)c(O)c4c3C2=O)NC(=O)/C(C)=C\C=C\[C@H](C)[C@H](O)[C@@H](C)[C@@H](O)[C@@H](C)[C@H](OC(C)=O)[C@@H]1C [Rifampicin]
promoter activity interaction Z-score [1, 8]: -0.791 ± 0.2
promoter activity interaction Z-score [1, 9]: -0.655 ± 0.13
promoter activity interaction Z-score [1, 10]: -0.627 ± 0.021
promoter activity interaction Z-score [1, 11]: -0.932 ± 0.2
promoter activity interaction Z-score [1, 12]: -0.695 ± 0.1
promoter activity interaction Z-score [1, 13]: -0.516 ± 0.29
promoter activity interaction Z-score [1, 14]: -0.838 ± 0.088
promoter activity interaction Z-score [1, 15]: -0.731 ± 0.3
promoter activity interaction Z-score [1, 16]: -0.811 ± 0.28
promoter activity interaction Z-score [1, 17]: -0.168 ± 0.19
promoter activity interaction Z-score [1, 18]: -1.06 ± 0.08
promoter activity interaction Z-score [1, 19]: -1.31 ± 0.3
promoter activity interaction Z-score [2, 8]: -0.547 ± 0.12
promoter activity interaction Z-score [2, 9]: -0.978 ± 0.48
promoter activity interaction Z-score [2, 10]: -0.432 ± 0.12
promoter activity interaction Z-score [2, 11]: -0.415 ± 0.079
promoter activity interaction Z-score [2, 12]: -0.461 ± 0.4
promoter activity interaction Z-score [2, 13]: -1.18 ± 0.22
promoter activity interaction Z-score [2, 14]: -0.469 ± 0.39
promoter activity interaction Z-score [2, 15]: -0.423 ± 0.032
promoter activity interaction Z-score [2, 16]: -1.1 ± 0.31
promoter activity interaction Z-score [2, 17]: -1.23 ± 0.38
promoter activity interaction Z-score [2, 18]: -0.719 ± 0.14
promoter activity interaction Z-score [2, 19]: -0.7557 ± 0.006
promoter activity interaction Z-score [3, 8]: -0.224 ± 0.14
promoter activity interaction Z-score [3, 9]: -0.444 ± 0.16
promoter activity interaction Z-score [3, 10]: -0.287 ± 0.055
promoter activity interaction Z-score [3, 11]: -0.476 ± 0.024
promoter activity interaction Z-score [3, 12]: -0.39 ± 0.23
promoter activity interaction Z-score [3, 13]: -0.505 ± 0.12
promoter activity interaction Z-score [3, 14]: -0.336 ± 0.076
promoter activity interaction Z-score [3, 15]: -0.31 ± 0.041
promoter activity interaction Z-score [3, 16]: -0.432 ± 0.21
promoter activity interaction Z-score [3, 17]: -0.471 ± 0.047
promoter activity interaction Z-score [3, 18]: -0.229 ± 0.029
promoter activity interaction Z-score [3, 19]: -0.507 ± 0.018
promoter activity interaction Z-score [3, 20]: -0.505 ± 0.31
promoter activity interaction Z-score [4, 8]: -0.966 ± 0.35
promoter activity interaction Z-score [4, 9]: -1.53 ± 0.33
promoter activity interaction Z-score [4, 10]: -1.43 ± 0.2
promoter activity interaction Z-score [4, 11]: -1.07 ± 0.04
promoter activity interaction Z-score [4, 12]: -1.06 ± 0.5
promoter activity interaction Z-score [4, 13]: -2.11 ± 0.12
promoter activity interaction Z-score [4, 14]: -1.62 ± 0.39
promoter activity interaction Z-score [4, 15]: -0.784 ± 0.23
promoter activity interaction Z-score [4, 16]: -2.01 ± 0.86
promoter activity interaction Z-score [4, 17]: -2.895 ± 0.0098
promoter activity interaction Z-score [4, 18]: -2.58 ± 0.26
promoter activity interaction Z-score [4, 19]: -1.59 ± 0.43
promoter activity interaction Z-score [5, 8]: -0.184 ± 0.35
promoter activity interaction Z-score [5, 9]: -0.802 ± 0.3
promoter activity interaction Z-score [5, 10]: -0.501 ± 0.085
promoter activity interaction Z-score [5, 11]: -0.537 ± 0.55
promoter activity interaction Z-score [5, 12]: 0.236 ± 0.31
promoter activity interaction Z-score [5, 13]: -0.639 ± 0.41
promoter activity interaction Z-score [5, 14]: -0.575 ± 0.22
promoter activity interaction Z-score [5, 15]: -0.311 ± 0.2
promoter activity interaction Z-score [5, 16]: -0.918 ± 0.011
promoter activity interaction Z-score [5, 17]: -0.833 ± 0.44
promoter activity interaction Z-score [5, 18]: -0.434 ± 0.68
promoter activity interaction Z-score [5, 19]: -1.71 ± 0.29
promoter activity interaction Z-score [6, 8]: -0.47 ± 0.0069
promoter activity interaction Z-score [6, 9]: -0.3407 ± 0.0028
promoter activity interaction Z-score [6, 10]: -0.44 ± 0.088
promoter activity interaction Z-score [6, 11]: -1.04 ± 0.46
promoter activity interaction Z-score [6, 12]: -0.551 ± 0.01
promoter activity interaction Z-score [6, 13]: -0.657 ± 0.0084
promoter activity interaction Z-score [6, 14]: -0.53 ± 0.048
promoter activity interaction Z-score [6, 15]: -1.11 ± 0.17
promoter activity interaction Z-score [6, 16]: -0.866 ± 0.076
promoter activity interaction Z-score [6, 17]: -0.906 ± 0.027
promoter activity interaction Z-score [6, 18]: -0.982 ± 0.24
promoter activity interaction Z-score [6, 19]: -1.51 ± 0.17
promoter activity interaction Z-score [6, 20]: -0.811 ± 0.051
promoter activity interaction Z-score [7, 8]: -0.736 ± 0.25
promoter activity interaction Z-score [7, 9]: -0.931 ± 0.48
promoter activity interaction Z-score [7, 10]: -0.816 ± 0.4
promoter activity interaction Z-score [7, 11]: -1.26 ± 0.3
promoter activity interaction Z-score [7, 12]: -0.703 ± 0.32
promoter activity interaction Z-score [7, 13]: -1.19 ± 0.18
promoter activity interaction Z-score [7, 14]: -0.827 ± 0.14
promoter activity interaction Z-score [7, 15]: -0.674 ± 0.63
promoter activity interaction Z-score [7, 16]: -0.555 ± 0.72
promoter activity interaction Z-score [7, 17]: -0.65 ± 0.61
promoter activity interaction Z-score [7, 18]: -1.152 ± 0.0016
promoter activity interaction Z-score [7, 19]: -0.717 ± 0.57
promoter activity interaction Z-score [7, 20]: 0.0561 ± 0.59

CNC(C)C1CCC(N)C(OC2C(N)CC(N)C(OC3OCC(C)(O)C(NC)C3O)C2O)O1 (centres undefined) [Gentamicin]
promoter activity interaction Z-score [1, 21]: -0.258 ± 0.098
promoter activity interaction Z-score [1, 22]: 0.731 ± 0.32
promoter activity interaction Z-score [1, 23]: 0.126 ± 0.055
promoter activity interaction Z-score [1, 24]: 0.158 ± 0.14
promoter activity interaction Z-score [1, 25]: -0.117 ± 0.18
promoter activity interaction Z-score [1, 26]: 0.35 ± 0.15
promoter activity interaction Z-score [1, 27]: 0.483 ± 0.18
promoter activity interaction Z-score [1, 28]: 0.0843 ± 0.06
promoter activity interaction Z-score [1, 29]: 0.311 ± 0.023
promoter activity interaction Z-score [1, 30]: 0.396 ± 0.21
promoter activity interaction Z-score [1, 31]: 0.801 ± 0.45
promoter activity interaction Z-score [1, 32]: 0.744 ± 0.39
promoter activity interaction Z-score [3, 21]: -0.256 ± 0.0079
promoter activity interaction Z-score [3, 22]: -0.00364 ± 0.024
promoter activity interaction Z-score [3, 23]: -0.0412 ± 0.1
promoter activity interaction Z-score [3, 24]: 0.232 ± 0.23
promoter activity interaction Z-score [3, 25]: -0.302 ± 0.26
promoter activity interaction Z-score [3, 26]: 0.035 ± 0.072
promoter activity interaction Z-score [3, 27]: 0.115 ± 0.15
promoter activity interaction Z-score [3, 28]: 0.509 ± 0.23
promoter activity interaction Z-score [3, 29]: -0.614 ± 0.016
promoter activity interaction Z-score [3, 30]: 0.0535 ± 0.039
promoter activity interaction Z-score [3, 31]: 0.114 ± 0.013
promoter activity interaction Z-score [3, 32]: 0.235 ± 0.36
promoter activity interaction Z-score [4, 21]: -0.504 ± 0.27
promoter activity interaction Z-score [4, 22]: -0.192 ± 0.27
promoter activity interaction Z-score [4, 23]: 0.285 ± 0.14
promoter activity interaction Z-score [4, 24]: 0.28 ± 0.15
promoter activity interaction Z-score [4, 25]: -1.09 ± 0.052
promoter activity interaction Z-score [4, 26]: -0.0939 ± 0.49
promoter activity interaction Z-score [4, 27]: -0.00259 ± 0.23
promoter activity interaction Z-score [4, 28]: 0.504 ± 0.56
promoter activity interaction Z-score [4, 29]: -0.826
promoter activity interaction Z-score [4, 30]: -0.127 ± 0.14
promoter activity interaction Z-score [4, 31]: -0.414
promoter activity interaction Z-score [4, 32]: 0.191 ± 0.32
promoter activity interaction Z-score [5, 21]: -0.805 ± 0.067
promoter activity interaction Z-score [5, 22]: -0.513 ± 0.77
promoter activity interaction Z-score [5, 23]: 0.0663 ± 0.25
promoter activity interaction Z-score [5, 24]: -0.014 ± 0.43
promoter activity interaction Z-score [5, 25]: -0.862 ± 1.1
promoter activity interaction Z-score [5, 26]: 0.245 ± 0.6
promoter activity interaction Z-score [5, 27]: -0.248 ± 0.75
promoter activity interaction Z-score [5, 28]: 0.869 ± 0.64
promoter activity interaction Z-score [5, 29]: -1.31 ± 0.28
promoter activity interaction Z-score [5, 30]: -0.148 ± 0.081
promoter activity interaction Z-score [5, 31]: -1.14 ± 0.47
promoter activity interaction Z-score [5, 32]: -0.192 ± 0.46
promoter activity interaction Z-score [6, 21]: -0.176 ± 0.037
promoter activity interaction Z-score [6, 22]: 0.0574 ± 0.0087
promoter activity interaction Z-score [6, 23]: 0.128 ± 0.056
promoter activity interaction Z-score [6, 24]: 0.247 ± 0.13
promoter activity interaction Z-score [6, 25]: -0.318 ± 0.11
promoter activity interaction Z-score [6, 26]: -0.0384 ± 0.093
promoter activity interaction Z-score [6, 27]: 0.0805 ± 0.022
promoter activity interaction Z-score [6, 28]: 0.308 ± 0.14
promoter activity interaction Z-score [6, 29]: -0.16 ± 0.27
promoter activity interaction Z-score [6, 30]: -0.404 ± 0.039
promoter activity interaction Z-score [6, 31]: -0.462 ± 0.067
promoter activity interaction Z-score [6, 32]: 0.162 ± 0.49
promoter activity interaction Z-score [7, 21]: -0.827 ± 0.069
promoter activity interaction Z-score [7, 22]: 0.61 ± 0.68
promoter activity interaction Z-score [7, 23]: -0.223 ± 0.083
promoter activity interaction Z-score [7, 24]: 0.974 ± 0.11
promoter activity interaction Z-score [7, 25]: -0.519 ± 0.51
promoter activity interaction Z-score [7, 26]: 0.897 ± 0.19
promoter activity interaction Z-score [7, 27]: 0.252 ± 0.61
promoter activity interaction Z-score [7, 28]: 0.0714 ± 0.32
promoter activity interaction Z-score [7, 29]: -0.626 ± 0.67
promoter activity interaction Z-score [7, 30]: -0.251 ± 0.16
promoter activity interaction Z-score [7, 31]: -0.791 ± 0.011
promoter activity interaction Z-score [7, 32]: 0.133 ± 0.12
